Screen size: about 340,000 compounds; about 930 (0.27%) were called active. The sample holds actives, similar compounds and a random draw of the others, so the mix is not that of the screen. Unmarked numbers belong to inactive results.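 How the source made its calls: active means inhibition above the screen-wide average of all tested compounds plus 3 SD (cut at about 25% in these data); inactive means the rest.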
Each compound was assayed against Platelet-activating factor acetylhydrolase IB subunit alpha1 (Homo sapiens) (UniProt Q15102) (assay: PAFAH1B3 enzyme inhibitors, primary screen, biochemical, fluorescence polarization, human (AID 492972;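 further: 0% = enzyme with DMSO only and 100% = wells lacking PAFAH1B3 protein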)). Settings: recombinant PAFAH1B3, FP-rhodamine probe, at 3.39 µM, active compounds read high.
Sequence of Platelet-activating factor acetylhydrolase IB subunit alpha1 (Homo sapiens) (Q15102 whole entry, looked up): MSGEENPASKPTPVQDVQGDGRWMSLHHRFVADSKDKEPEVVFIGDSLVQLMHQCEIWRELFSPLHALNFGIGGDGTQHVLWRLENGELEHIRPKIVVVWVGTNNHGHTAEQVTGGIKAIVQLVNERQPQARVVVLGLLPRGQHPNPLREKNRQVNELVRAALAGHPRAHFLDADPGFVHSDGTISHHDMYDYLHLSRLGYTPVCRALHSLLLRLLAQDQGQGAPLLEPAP

Structure (SMILES)	inhibition
CCC(CO)Oc1cc(NC(=O)c2cccc(F)c2)c2ncn(C(C)C)c2c1 (stereo not drawn)	-2.61%
Fc1c(F)c(C(F)(F)F)c(F)c(F)c1N1CCN(c2ccc3nnc(C(F)(F)F)n3n2)CC1	6.38%
CCOC(=O)c1c(C)[nH]c2c1-c1ccccc1C(=O)C2=O	58.3% (active)
CCn1ncc(C2=NOC(C(=O)Nc3ccccc3C(=O)OC)C2)c1C (stereo not drawn)	9.12%
CC(C)c1ccc(NC(=O)[C@@H](NC(=O)N2CC(=O)Nc3ccccc32)C(C)C)cc1	6.6%
Clc1cc(NC2CCCCC2)ncn1	6.06%
Cc1ccc(N2C(=O)S/C(=C/c3cn(C)c4ccccc34)C2=O)cc1	1.18%
COc1ccc(C(=O)C(C)OC(=O)c2cccc(S(=O)(=O)Nc3c(C)n(C)n(-c4ccccc4)c3=O)c2)cc1 (stereo not drawn)	10%
O=C(/C=C/c1ccc2c(c1)OCCO2)c1ccc(O)cc1	-1.41%
COc1ccc(C(C)=O)cc1COC(=O)Cn1cnc2ccccc2c1=O	6.33%
COCCNC(=S)N1CCC(NC(=O)C23CC4CC(CC(C4)C2)C3)CC1	7.45%
OCCNc1nc2ccccc2n1-c1ncnc2sc3c(c12)CCC3	10.6%
O=C(O)/C=C/c1ccc(OCCCF)cc1	9.5%
CC(C)c1ccc(S(=O)(=O)N2CCN(C(=O)CN3C(=O)NC(C)(c4ccccc4)C3=O)CC2)cc1 (stereo not drawn)	5.24%
O=C(CN1C(=O)NC2(CCCCCC2)C1=O)Nc1ccc([N+](=O)[O-])cc1	7%
CC(C)CN1CC(C)C(=O)N(c2ccccc2)C1=S (stereo not drawn)	0.15%
CCNS(=O)(=O)c1ccc(CCC(=O)N2CCN(c3cc(Cl)ccc3C)CC2)cc1	8.42%
Cc1cc(OCCN2CCCC2)cc(C(C)C)c1	3.65%
CCNC(=O)NNC(=O)C1CC(c2cccs2)=NO1 (stereo not drawn)	14.9%
Nc1ccc2nc3c(=O)[nH]c(=S)[nH]c3nc2c1	48.8% (active)

Structure (SMILES)	inhibition
O=[N+]([O-])c1ccc(N(CCO)Cc2ccccc2)c([N+](=O)[O-])c1	4.36%
O=C(OCC(=O)N1CCN(c2ccccc2)CC1)c1ccc([N+](=O)[O-])s1	53.8% (active)
CCCCN=C1C([N+](=O)[O-])=CC=C2C1=NC1(CCCCC1)N2O	7.2%
COc1ccc(N(CC(=O)NCC2CCCO2)C(=O)CCC(=O)Nc2nccs2)c(OC)c1 (stereo not drawn)	2.48%
CC(C)N(C)C(=O)CCc1nnc(CCc2c[nH]c3ccccc23)o1	1.11%
O=C(Nc1cccn(Cc2ccccc2Cl)c1=O)NC1CCCCC1	-6.16%
Cc1ccc(-c2noc(CNC(=O)c3ccoc3C)n2)cc1	7.91%
CCCC1OC23CCCCC2C(C#N)(C#N)C1(C#N)C(=N)O3 (stereo not drawn)	27.8% (active)
O=C(O)c1ccc(Cn2cnc3c(=S)nc[nH]c32)cc1	-3%
O=C(CN1C(=O)NC2(CCCCCC2)C1=O)NC1CC1	8.06%
CCCCCC(=O)Nc1ccc(-c2cn3cccnc3n2)cc1	8.1%
CCOC(=O)CNC(=O)CSc1ncccc1-c1nc2ccccc2[nH]1	-4.22%
COc1ccccc1C(=O)c1ccccc1C(=O)c1ccccc1	8.6%
COc1ccc(NC(=O)C(Br)C(C)C)cc1 (stereo not drawn)	3.86%
Cc1ccc(CNS(=O)(=O)c2ccc3c(c2)N(C)CCO3)cc1	8.72%
O=C(NN=C1CCC(=NNC(=O)c2cccnc2)CC1)c1cccnc1	8.42%
O=C(O)c1ccc(OCC2CCCO2)cc1 (stereo not drawn)	10.9%
CC(=O)N(C1=C(Cl)C(=O)c2ccccc2C1=O)c1ccc(C(=O)O)cc1	39% (active)
CCOC(=O)c1ccn(-c2nc(-c3ccco3)cc(C(F)(F)F)n2)n1	1.73%
O=C(NCCc1ccccc1)Oc1ccc(Cl)cc1	2.38%

Structure (SMILES)	inhibition
CN(C)CCCCCN(C)Cc1cc2ccccc2o1	3.58%
COc1ccc(NC(=O)CCCC(=O)c2ccccc2)cc1	-0.24%
CCOc1ccc(S(=O)(=O)n2ccnc2)c2ccccc12	4.28%
O=C1CSC(=S)N1/N=C/c1ccc(O)c([N+](=O)[O-])c1	31.7% (active)
Cn1c(Cc2cccs2)nnc1SCC(=O)Nc1ccccc1	10.8%
Cc1ccc(-c2cc(C(=O)NCc3cn(C)nc3C)c3cc(Br)ccc3n2)cc1	-4.68%
O=Cc1cn(-c2ccccc2)nc1-c1ccccn1	0.88%
C=C1c2c(Cl)ccc(O)c2C(O)=C2C(=O)[C@]3(O)C(O)=C(C(N)=O)C(=O)[C@@H](N(C)C)[C@@H]3[C@@H](O)C12 (stereo partly drawn)	32.6% (active)
Cc1ccc(C)c(S(=O)(=O)N2CCN(C(=O)Nc3ccccc3)CC2)c1	3.11%
CCCS(=O)(=O)N1CCCC(C(=O)NCCN2CCCCC2C)C1 (stereo not drawn)	-3.97%
O/N=C1\CC2(Cc3nonc31)OCCO2	2.79%
COc1ccc(C)cc1S(=O)(=O)N(CC(=O)Nc1cccc([N+](=O)[O-])c1)c1ccc(C)cc1	-21.3%
COc1ccc(C(=O)OCC(=O)c2ccc(C)c(S(=O)(=O)N3CCOCC3)c2)cc1OC	14%
COc1cccc(/C=C/C(=O)OCC(=O)N2CCN(c3ccccc3)CC2)c1	-3.05%
CC(C)CC[n+]1ccn(C2=C([O-])c3ccccc3C(=O)/C2=N\S(=O)(=O)c2ccccc2)c1	34.1% (active)
O=C(NNc1ccccc1Cl)C(O)(c1cccc(C(F)(F)F)c1)c1cccc(C(F)(F)F)c1	8.34%
O=C(Nc1nccs1)C1CCN(S(=O)(=O)c2ccc(Cl)c(C(F)(F)F)c2)CC1	7.86%
COc1ccccc1-c1nnc2n1N=C(c1ccc(OC(F)F)c(OCC3CC3)c1)CS2	-0.82%

Reference: PubChem BioAssay AID492972 (The Scripps Research Institute Molecular Screening Center, 2010)
